# High-throughput results deposited in PubChem BioAssay by several laboratories.
# Hits are enriched below; roughly 2.4% of the tested compounds scored in any of these assays.
# APOBEC3G inh – APOBEC3G DNA deaminase inhibitors, primary screen, biochemical, fluorescence, single-stranded DNA substrate, uHTS. DNA dC->dU-editing enzyme APOBEC-3G (Homo sapiens), Q9HC16. recombinant A3G, ssDNA deamination FAM/TAMRA fluorescence. inhibition, % at 20 µM. hit rate 0.28% among 330,000. AID 493012, 2011;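 active = inhibition of at least 40% at 20 µM, with no more than 30% in the related APOBEC3A deaminase screen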;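 also: plate controls were DMSO wells with A3G for no effect and wells lacking A3G enzyme for full effect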
# APOBEC3A inh – APOBEC3A ssDNA deaminase inhibitors, primary screen, selectivity assay for APOBEC3G inhibitor project, biochemical, FAM/TAMRA oligo cleavage fluorescence. inhibition, % at 20 µM. DNA dC->dU-editing enzyme APOBEC-3A (Homo sapiens), P31941. hit rate 0.41% among 330,000. recombinant A3A, FAM/TAMRA ssDNA deamination fluorescence;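 active = at least 40% inhibition at 20 µM here, with at most 30% in a related deaminase screen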;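 also: plate controls were A3A with DMSO for no effect and wells lacking A3A enzyme for full effect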
# Target sequence (P31941 whole entry, looked up): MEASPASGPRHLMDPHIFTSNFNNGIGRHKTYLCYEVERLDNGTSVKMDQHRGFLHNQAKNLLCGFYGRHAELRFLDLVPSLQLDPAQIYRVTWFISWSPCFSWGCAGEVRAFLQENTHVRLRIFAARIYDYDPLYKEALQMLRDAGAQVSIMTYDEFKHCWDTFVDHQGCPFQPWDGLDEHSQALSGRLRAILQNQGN
# PfGluPho inh – PfG6PD enzyme inhibitors, primary screen, biochemical, fluorescence intensity, uHTS; glucose-6-phosphate dehydrogenase-6-phosphogluconolactonase (Plasmodium falciparum 3D7); PfGluPho enzyme, NADPH resazurin-diaphorase fluorescence; inhibition, % at 20 µM; hit rate 0.78% among 350,000; AID 504690, 2011;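 active = inhibition reaching at least a set limit at 20 µM in the primary screen, cut at about 59% in these data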;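 also: 0% = DMSO wells with substrate and 100% = DMSO wells lacking glucose-6-phosphate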
# M18AAP inhibitor – PfM18AAP inhibitors, malaria aminopeptidase, primary screen, biochemical, QFRET, recombinant enzyme. H-Glu-NHMec fluorogenic cleavage. M18 aspartyl aminopeptidase (Plasmodium falciparum 3D7). hit rate 1.2% among 290,000. AID 1822, 2009. inhibition, % at 7.35 µM;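 active = inhibition above the campaign mean inhibition over all tested compounds plus 3 SD, cut at about 28% in these data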;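 also: 0% = plate median of test compound wells and 100% = 2 mM ZnCl2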
# CR mimetic SO – reduction of superoxide in aged yeast, primary screen, HTS; AID 2690, 2010; superoxide response (% of plate mean), % at 10 µM; hit rate 0.18% among 330,000; S. cerevisiae aged cells, superoxide DHE fluorescence; hits give low values;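 active = superoxide response under a set limit, about three screen SD below normal, cut at about 65% in these data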;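 also: yeast aged for seven days with compound at 30 °C before DHE staining; 100% = average MFI of all compound-treated wells on the plate with controls excluded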
# * hit, by the source's call; x = not tested or not shown.
SMILES,APOBEC3G inh,APOBEC3A inh,PfGluPho inh,M18AAP inhibitor,CR mimetic SO
COc1ccc(CN2CCC(=O)N([C@H](CO)c3ccccc3)CC2)cc1,-0.3,-1.0,-7.3,7.6,103.8
CCOc1ccc(C(=O)Nn2cnnc2)cc1OCC,-6.0,-3.3,-6.0,29.0*,128.0
O=C(CSc1nnnn1-c1ccccc1)N1CCCc2ccccc21,-4.5,-7.9,2.1,11.6,89.2
CCOC(=O)CC1C(=O)NCCN1S(=O)(=O)c1ccc(NC(C)=O)cc1 (stereo unspecified),-6.6,-3.2,-16.0,28.4*,109.3
CCCS(=O)(=O)N1CCC(C(=O)NCCN(CC)c2ccccc2)CC1,0.9,1.9,0.0,31.4*,103.6
Nc1cccc2c(=O)c3ccccc3[nH]c12,27.7,11.9,31.7,29.1*,103.5
CC1(OC(=O)C2CCCC2)C(=O)C=C2C=C(c3ccsc3)N(CCN3CCOCC3)C=C2C1=O (stereo unspecified),-8.5,-2.7,x,x,x
O=C(CCc1ccc(O)cc1)c1c(O)cc(O)cc1O[C@@H]1O[C@H](CO)[C@@H](O)[C@H](O)[C@H]1O,-3.6,0.6,-2.4,5.6,99.5
CC(C)NC(=S)N/N=C/c1ccc(N2CCOCC2)cc1,-2.3,-3.7,0.6,-5.1,79.6
COc1ccccc1-c1ccc(=O)n(CC(=O)NC2CCc3ccccc32)n1 (stereo unspecified),-1.8,-3.5,-3.3,-0.2,102.0
CCN1/C(=C/c2sc(-c3ccccc3C)c[n+]2C)Sc2ccccc21,x,x,15.1,0.0,x
NC(=S)N/N=C/c1ccc(-c2ccc([N+](=O)[O-])cc2)o1,8.8,-2.6,50.6,42.2*,104.3
O=[N+]([O-])c1cccc(S(=O)(=O)NCCCn2ccnc2)c1,-7.2,-4.1,-11.7,1.3,103.0
CN(C)c1c([N+](=O)[O-])cc(N2C(=O)C=CC2=O)cc1[N+](=O)[O-],x,x,103.2*,x,x
COc1cc(/C=N/N=C/c2cc(OC)c(O)c(OC)c2)cc(OC)c1O,-3.3,0.9,10.4,30.1*,90.0
Cc1cccc(C(=O)NC(=S)NNC(=O)c2ccccc2Cl)c1,2.5,-3.1,26.8,28.7*,173.7
Cc1ccc(NC(=O)C(=O)c2ccc(C)cc2)cc1,-10.8,-1.9,2.2,5.0,98.7
Cc1[nH]n(-c2ccccc2)c(=O)c1C(C[N+](=O)[O-])c1ccc(Cl)cc1 (stereo unspecified),-9.2,-2.4,-8.6,28.5*,77.0
COc1ccc(C2CC(=O)N3CN(c4ccccc4F)CSC3=C2C#N)cc1OC (stereo unspecified),46.2*,-3.0,68.3*,17.4,111.3
CCOC(=O)/C(C#N)=C\c1ccc2c(c1)OCO2,-2.2,0.3,-13.6,-12.1,97.3
CCOc1c(O)ccc(/C=C2\SC(=S)NC2=O)c1[N+](=O)[O-],14.5,7.8,30.2,37.0*,103.4
O=C(NNC(=O)c1cc2ccccc2cc1O)NC1CCCCC1,-8.6,-3.4,-13.3,28.9*,104.9
Cc1nnc(NC(=O)c2nn(CC(C)C)c(=O)c3ccccc23)s1,-10.4,2.6,-6.0,-2.3,81.2
Cc1cc(SCC(=O)N/N=C/c2ccc(O)cc2O)nc2ccccc12,3.0,0.8,-36.6,10.4,96.4
O=C(CCCSc1ccccc1)Nc1nc(-c2ccco2)c(-c2ccco2)s1,x,x,28.6,8.6,85.5
SMILES,APOBEC3G inh,APOBEC3A inh,PfGluPho inh,M18AAP inhibitor,CR mimetic SO
O=[N+]([O-])c1ccc(NN=C(Oc2ccccc2)c2ccc([N+](=O)[O-])cc2)cc1,x,x,7.7,x,x
N#C/C(=C\c1ccc2c(c1)OCO2)C(N)=S,5.7,-1.0,13.3,31.5*,95.1
Nc1cc(OCC(F)(F)F)cc([N+](=O)[O-])c1,-6.4,-3.6,0.8,0.4,89.0
O=c1[nH]c2cc3c(cc2cc1CN(Cc1cccnc1)Cc1nnnn1Cc1ccco1)OCCO3,55.6,60.5,27.2,28.3*,93.8
O=c1cc(-c2cc3ccccc3o2)c2cc(O)ccc2o1,2.2,4.7,11.9,12.4,104.6
CCc1nc(NCC2CC2)c2nnn(Cc3ccccc3)c2n1,x,x,-23.7,x,x
CCN1C(=NCc2cccc(Cl)c2)N[C@@H](c2cccc(F)c2)C(C(=O)OC)=C1C,0.5,5.4,13.8,-5.4,103.3
Cc1cc([N+](=O)[O-])ccc1NC(=O)CCC(=O)N1CCCCCC1,-6.1,-1.7,4.0,5.0,108.8
Oc1ccc(/C=N/Nc2ncc(Br)cn2)c(O)c1,-0.6,-0.1,5.2,51.7*,84.2
N#CC1=C2SCN(Cc3ccccc3)CN2C(=O)CC1c1ccc2c(c1)OCO2 (stereo unspecified),4.3,-5.3,60.7*,24.9,105.6
CCCC(=O)Nc1nn(C)c2nc3ccc(C)cc3cc12,-31.5,-1.7,3.9,2.7,96.0
